High-throughput results deposited in PubChem by National Center for Advancing Translational Sciences (NCATS).
GALC G270D up: enhancers of human galactocerebrosidase G270D mutant activity in cells; P54803; 145M-Twi-hGALC-G270D cells (Twitcher mouse brain line with human GALC G270D), HMU-beta-Gal fluorescence, 48 h; 0.1% of 45,000 active; Potency, µM (series often up to 57.5 µM), most hits filed as activators; further: potency means the concentration at half of the fitted maximal effect; 0% is about no effect; nearly all actives have a fitted effect of over 65% in size
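Brain-derived Twitcher mouse 145M-Twi cells stably expressing human GALC-G270D or wild-type GALC, treated live, then residual GALC activity read by fluorescence of HMU-b-Gal substrate (0.1 mM final) in citrate-phosphate buffer pH 5.2 with sodium taurocholate. Signal increase indicates enhancement.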
NTMT1 inh: NTMT1 methyltransferase inhibition; Potency, µM (titrated, usually from 114 µM), without a hit: top-dose activity change, negative = inhibition, usual class: inhibitors; 2.5% of 59,000 active; Q9BV86; NTMT1 MTase-Glo SAH luminescence, purified enzyme;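 further: potency means the concentration at half of the fitted maximal effect; plate controls were DMSO vehicle for no effect and no enzyme for full effect; nearly all actives have a fitted effect of over 65% in size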
p53null 39C kill: selectivity test: cytotoxicity in p53 null cells, nonpermissive temperature | H1299 p53-null (neo) cells, 39C, ATPlite viability, 24 h | Potency, µM (titrated, usually from 46.1 µM), without a hit: at the top dose activity, negative = cell killing, hits mostly cytotoxic | 0.97% of 55,000 active;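 further: potency means the concentration at half of the fitted maximal effect; 0% = DMSO only and -100% = full killing by 100 µM tamoxifen; nearly all actives have a fitted effect of over 50% in size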
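Following overnight plating at 37C (600 cells/well), H1299-neo or H1299-p53A138V cells are dosed up to 46 uM. Incubation lasts 24 hr at 39C before ATP detection.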
FH mod: Identification of activators of human fumarate hydratase by quantitative high-throughput screening. AID 1347055, 2019. 0.22% of 54,000 active. Potency, µM (doses to about 79.9 µM), for the others: at the top dose activity change, negative = inhibition, usual class: inhibitors. FH coupled MDH/diaphorase resazurin fluorescence, 15 min. Fumarate hydratase, mitochondrial (Homo sapiens), P07954; further: potency means the concentration at half of the fitted maximal effect; on the % scale 0 is the no-effect control and ±100 the full control effect; the screen sought activators but most active calls are inhibition curves; nearly all actives have a fitted effect of over 45% in size
p53null 32C tox: kills p53 null cells at the permissive temperature | 0.62% of 55,000 active | AID 903 | H1299-neo p53 null cells, ATP luminescence, 24 h, 32C | Potency, µM (titrated, usually from 46.1 µM), for inactives: at the highest dose activity change, negative = cytotoxicity, most hits filed as cytotoxic;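 further: potency means the concentration at half of the fitted maximal effect; 0% = DMSO only and -100% = full killing by 100 µM tamoxifen; nearly all actives have a fitted effect of over 55% in size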
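H1299-neo (p53-null) cells, 600/well, were pre-incubated overnight at 37C, then exposed to compounds at up to 46 uM for 24 hr at 32C. Viability was measured as ATP content by luminescence, and AC50 values came from Hill fits.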
DRV1 agonist: activates human resolvin D1 receptor GPR32; CHO-K1 GPR32 beta-arrestin PathHunter luminescence, 90 min; zero percent set by DMSO-only wells; activation, % at 76.9 µM; 2.5% of 48,000 active;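 active means activation of at least 60% and not above a set upper limit, about 1 call in 100 departs from these limits; inconclusive means activation of 40% to 60%, or above that upper limit; inactive means activation under 40%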; further: 0% is about no effect
Target sequence (O75388 whole entry, looked up): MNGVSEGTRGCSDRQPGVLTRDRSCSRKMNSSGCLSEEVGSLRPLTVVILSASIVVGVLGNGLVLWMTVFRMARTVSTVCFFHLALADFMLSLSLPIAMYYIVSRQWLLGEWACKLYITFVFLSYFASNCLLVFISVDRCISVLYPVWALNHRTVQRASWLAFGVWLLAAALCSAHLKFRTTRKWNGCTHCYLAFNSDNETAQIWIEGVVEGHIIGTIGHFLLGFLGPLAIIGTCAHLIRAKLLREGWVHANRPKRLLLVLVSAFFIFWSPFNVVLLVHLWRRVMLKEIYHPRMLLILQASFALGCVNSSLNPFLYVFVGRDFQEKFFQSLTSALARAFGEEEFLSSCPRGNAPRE
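Step 1: seed CHO-K1 GPR32 beta-arrestin cells, 2,500/well, overnight at 37 °C. Step 2: add compounds, 90 min at 37 °C. Step 3: detection reagent, 1 h ambient, then luminescence.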
Sfp qHTS opt: Sfp PPTase inhibition, chemistry optimization | shares compounds with NTMT1 inh | Potency, µM (series often up to 114 µM), for inactives: at the highest dose activity change, negative = inhibition, hits mostly inhibitors | AID 540350 | 78% of 230 active | purified Sfp PPTase enzyme activity, qHTS
HM489 growth: Sfp PPTase inhibitors: growth inhibition of B. subtilis HM489; 50% of 220 active; shares compounds with NTMT1 inh; AID 540353; B. subtilis HM489 (acpS-) growth, BacTiter-Glo, 5 h; Potency, µM (highest dose often 114 µM), for the others: at the highest dose activity change, negative = inhibition, most hits filed as inhibitors
Sfp gel opt: inhibitors of Bacillus subtilis Sfp PPTase, gel-based followup | AID 540355 | Potency, µM (series often up to 250 µM), for the others: at the top dose activity change, negative = inhibition, actives largely listed as inhibitors | 54% of 220 active | purified Sfp PPTase, gel-based product detection | shares compounds with NTMT1 inh
Sfp inh SAR2: Sfp phosphopantetheinyl transferase inhibition, SAR round 2 | shares compounds with NTMT1 inh | purified Sfp enzyme, PPTase activity, qHTS | Potency, µM (series often up to 57.1 µM), inactives show at the top dose activity change, negative = inhibition, actives largely listed as inhibitors | 87% of 230 active | AID 602370
hGST ctr: hGST A1-1 enzyme inhibition, Sfp SAR counter-screen | hGST A1-1 enzyme activity counter-screen, qHTS | 55 tested, under 10 active | Potency, µM (top dose mostly 114 µM), for inactives: at the highest dose activity change, negative = inhibition, actives largely listed as inhibitors | shares compounds with NTMT1 inh
HSD17B4 counter: HSD17B4 (human) inhibition, HPGD counter-screen | shares compounds with NTMT1 inh | purified HSD17B4, estradiol/NAD+, NADH fluorescence | Potency, µM (titrated, usually from 57.1 µM), for inactives: top-dose activity change, negative = inhibition, usual class: inhibitors | 10% of 230 active
ALDH1A1 inh: inhibits human ALDH1A1, off-target for HPGD inhibitors; shares compounds with NTMT1 inh; recombinant ALDH1A1, NADH fluorescence, propionaldehyde/NAD+; Potency, µM (series often up to 57.1 µM), for inactives: at the highest dose activity change, negative = inhibition, hits mostly inhibitors; AID 743195; 93% of 230 active
The depositor's hits bear a star; [ ] = dose if it differs, or a comment. Sampled rows, rich in hits. Any-hit rate of the full collection: about 3.9%. Unless noted, the call rests on the fitted dose curve; in most records, active means well fitted curve in the direction sought with a large enough effect; inconclusive means small, poorly fitted or top-dose-only effect, or another doubt; inactive means no such curve, though single readings can be large; an effect the other way counts as inactive or inconclusive.

`CCCCC(=O)N1CCC(C(=O)Nc2ccc([S+](=O)([O-])Nc3nccs3)cc2)CC1` gave NTMT1 inh -2%.
For O=C(CC(c1cccs1)N1Cc2ccccc2C1=O)Nc1ccccc1 (stereo not drawn) the results were GALC G270D up inactive, NTMT1 inh -2%, p53null 39C kill -1%, FH mod 11%, p53null 32C tox -3% and DRV1 agonist 30.
OC[C@@]1(O)CO[C@@H](OC[C@H]2O[C@@H](Oc3c[nH]c4ccccc34)[C@H](O)[C@@H](O)[C@@H]2O)[C@@H]1O was read as NTMT1 inh -17%[29.8 µM] and FH mod -4%[53.3 µM].
Screening COc1cccc(/C=C/c2nc(C#N)c(NCCc3ccccc3)o2)c1 returned GALC G270D up inactive, NTMT1 inh inconclusive, p53null 39C kill -20%, FH mod -15%, p53null 32C tox -3% and DRV1 agonist -12.
OCc1ccnc(NC(=S)N2CCN(c3cccc(C(F)(F)F)c3)CC2)c1 was read as NTMT1 inh -1%, Sfp qHTS opt 59µM*, HM489 growth 53µM*, Sfp gel opt 37%, Sfp inh SAR2 32µM*, HSD17B4 counter -21% and ALDH1A1 inh 24µM*.
For COc1cc(NC(=S)N2CCN(c3cccc(C(F)(F)F)c3)CC2)nc2ccccc12 the results were NTMT1 inh inconclusive, Sfp qHTS opt 1.9µM*, HM489 growth 47µM*, Sfp gel opt 0.79µM*, Sfp inh SAR2 0.65µM*, HSD17B4 counter -57% and ALDH1A1 inh 5.4µM*.
For CC(C)[C@@](C)(O)[C@@H]1CN(c2nc(-c3[nH]nc4ncccc34)c(F)cc2Cl)CCN1 the results were NTMT1 inh inconclusive and FH mod 0%.
